SARS PLP yeast – qHTS of Yeast-based Assay for SARS-CoV PLP | S. cerevisiae expressing SARS-CoV PLpro, growth rescue | Potency, µM (titrated, usually from 32.9 µM), without a hit: at the highest dose activity, positive = growth rescue, most hits filed as activators | actives 0.19% (n = 330,000) | AID 485353, 2010; also: 0% is about no effect; nearly all actives have a fitted effect of over 55% in size
Pf growth 96h – Primary qHTS for delayed death inhibitors of the malarial parasite plastid, 96 hour incubation. Potency, µM (titrated, usually from 28.7 µM), without a hit: top-dose activity change, negative = inhibition, most hits filed as inhibitors. P. falciparum luciferase reporter growth, 96 h. AID 504834, 2011. actives 6.9% (n = 320,000); active = well fitted inhibition curve with a large enough effect; inconclusive = small, poorly fitted or top-dose-only effect, or another doubt; inactive = no such curve, though single readings can be large or run the other way; also: % is scaled to controls: 0 for no effect and ±100 for the full control effect
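Readout is luminescence from an integrated firefly luciferase in P. falciparum. Red cells, 2% hematocrit and 0.05% parasitemia final, were cultured with compound through two parasite generations (96 hours) at 37 C, 5% CO2.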
Pf growth 48h – Primary qHTS for delayed death inhibitors of the malarial parasite plastid, 48 hour incubation | P. falciparum luciferase growth in erythrocytes, 48 h | actives 5.9% (n = 310,000) | Potency, µM (doses to about 28.7 µM), for the others: at the highest dose activity change, negative = inhibition, usual class: inhibitors; active = well fitted inhibition curve with a large enough effect; inconclusive = small, poorly fitted or top-dose-only effect, or another doubt; inactive = no such curve, though single readings can be large or run the other way; also: % is scaled to controls: 0 for no effect and ±100 for the full control effect
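Luciferase-expressing P. falciparum in infected erythrocytes (2% hematocrit, 0.1% parasitemia final) in RPMI 1640/0.5% Albumax were exposed to compound for 48 hours at 37 C, 5% CO2; growth read as luminescence.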
NS1 inh – qHTS Assay for Inhibitors of Influenza NS1 Protein Function. Potency, µM (top dose mostly 46.1 µM), inactives show at the highest dose activity, positive = more growth. actives 0.4% (n = 270,000); also: actives are rising curves; nearly all actives have a fitted effect of over 50% in size
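OD600 was taken as the measure of yeast growth restored by compound in an NS1-expressing S. cerevisiae strain. Cells had been washed out of glucose medium and diluted 1:100 into galactose -URA medium, pH 6.0.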
The depositor's hits bear a star; ? = inconclusive; nt = no result given; [ ] = dose if it differs, or a comment. Rows were chosen to be rich in hits. Some 10% of all compounds tested hit in one or more screens of this group. Unless noted, calls follow the shape of the full dose curve. Potency is read from the fitted curve at half-maximal effect.

SMILES	SARS PLP yeast	Pf growth 96h	Pf growth 48h	NS1 inh
CCOC(=O)[C@H]1[C@H]2COc3ccccc3[C@@H]2N2C(=O)c3cc(Br)ccc3NC(=O)[C@@]12C	3.6%	6.57µM*	4.15µM*	nt
Cc1cc(C)nc(SCc2nnc(SCC(=O)N3CCCc4ccccc43)o2)n1	5.8%	1.47µM*	-20.9%	-13.5%
Cc1ccc(S(=O)(=O)Nc2ccc(-n3cnnn3)cc2)cc1	0.5%	11.7µM*	5.7%	14.7%
CCOC(=O)c1[nH]c(C)c(C(=O)OCc2ccccc2F)c1C	5.8%	-26.2%	-14.7%	11.1%
COc1ccc(NC(=O)[C@@H]2CCCN2C(=O)[C@@H]2Cc3ccccc3CN2C(=O)OC(C)(C)C)cc1	-2.8%	11.7µM*	11.7µM*	5.5%
Cc1ccc(O)cc1 (tested in a mixture with another compound)	nt	nt	nt	19.0%
CCOC(=O)C1=C(CC)Nc2ccccc2N=C1NC(=O)c1ccc(C)c(S(=O)(=O)N2CCOCC2)c1	-4.3%	10.4µM*	?	nt
COCC(=O)N[C@@H]1c2cc(OC)c(OC)cc2C[C@H]1OCc1ccccc1	-4.2%	nt	nt	nt
Cc1cccc(NC(=O)c2ccc(C(=O)c3ccccc3)cc2)n1	nt	113.2%	87.6%	nt
O=C(O)C1CCCN1S(=O)(=O)c1cccs1 (stereo not drawn)	0.8%	34.2%	nt	-1.6%
CC1CCCC(NC(=O)COC(=O)[C@@H](NC(=O)c2ccccc2Cl)C(C)C)C1C (stereo partly drawn)	-8.4%	nt	nt	nt
CCOC(=O)c1sc(NC(=O)CSc2nnc(-c3ccc(OC)cc3)n2CCOC)nc1C	-12.4%	13.1µM*	?	-40.5%
COC(=O)C1=C(C)N(Cc2ccccc2)C(=NCCc2cccnc2)N[C@H]1c1ccc(Br)cc1	-0.1%	40.8%	7.38µM*	-23.0%
Cc1ccc(C(=O)NNc2cc(N3CCCC3)nc(N3CCCC3)n2)cc1	-6.6%	-7.6%	4.65µM*	-7.7%
COc1ccc(CNC(=O)COC(=O)c2nc3nc(C)cc(C)n3n2)cc1	1.5%	?	?	nt
CN1CCN(c2ccccc2NC(=O)c2cc3c(s2)-c2ccccc2OC3)CC1	-8.8%	?	10.4µM*	-4.1%
Nc1nc(SCC(=O)NC2CCCCC2)n[nH]1	-1.2%	2.9%	15.7%	6.6%
O=C(NC(=S)NC1CCCCC1)c1ccccc1[N+](=O)[O-]	11.0%	-22.0%	?	0.7%
CC(OC(=O)c1ccco1)C(=O)NCc1cccs1 (stereo not drawn)	-10.3%	11.7µM*	0.0%	5.5%
COC(=O)c1cc(S(=O)(=O)NCc2cccc(Br)c2)c[nH]1	3.6%	9.28µM*	8.9%	-1.8%
COc1ccc(C(CC(=O)c2ccccc2)CC(=O)c2ccccc2)cc1	-1.5%	?	?	-6.6%
Cc1ccc(NC(=S)N2CCN(S(=O)(=O)c3ccccc3)CC2)cc1C	-0.2%	?	-9.7%	7.3%
COC(=O)[C@]1(C)N[C@H](c2ccc(-c3cccc(Cl)c3)cc2)[C@@H]2C(=O)N(C)C(=O)[C@@H]21	8.0%	nt	nt	nt
COc1ccc(-c2noc(CN(C(=O)c3c(-c4ccccc4Cl)noc3C)C(C)C)n2)cc1	-9.6%	nt	10.4µM*	3.9%
Cc1ccccc1S(=O)(=O)c1c(C)cc(C)n(C(C)C)c1=O	4.0%	?	-20.9%	-13.8%
SMILES	SARS PLP yeast	Pf growth 96h	Pf growth 48h	NS1 inh
O=C(N1CCCC1)N1CCN(S(=O)(=O)c2ccccc2)CC1	0.0%	39.9%	3.8%	-2.9%
CCc1nnc(NC(=O)c2ccc(C)o2)s1	-1.4%	53.2%	82.4%	-8.3%
CCCCOc1ccc(-c2nnn(CCC(=O)N3CCOCC3)n2)cc1	-2.1%	9.28µM*	67.5%	-72.4%
CCCCn1c(C)c(C(=O)OCC)c2c(CN3CCOCC3)c(O)ccc21	-2.9%	nt	?	?
O=C1C=CN2CCOCC2C1 (stereo not drawn)	29.5%	nt	nt	nt
Cn1c(-c2ccc(F)cc2)cnc1NCc1cc2c(cc1[N+](=O)[O-])OCO2	-15.7%	40.0%	11.7µM*	?
O=C(NC(=S)Nc1nc(-c2ccccc2)cs1)c1cncc(Br)c1	19.1%	?	?	-4.4%
